Compounds with a hit are over-represented: about 21% of the library has one in this group of screens.
Pf growth 48h: P. falciparum growth inhibition at 48 hours (one generation); P. falciparum luciferase growth in erythrocytes, 48 h; Potency, µM (series often up to 28.7 µM), for inactives: at the top dose activity change, negative = inhibition, usual class: inhibitors; 310,000 compounds, 5.9% hits; note: potency is the fitted concentration of half-maximal effect; % is set by controls: 0 for no effect and ±100 for the full control effect
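Read-out is firefly luciferase luminescence from an integrated reporter in P. falciparum, so falling signal marks reduced parasite growth. Infected erythrocytes were at 2% hematocrit and 0.1% parasitemia (final) in Albumax-supplemented RPMI 1640.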
HCV inh: HCV inhibition; Potency, µM (top dose mostly 41.8 µM), for inactives: at the highest dose activity change, negative = inhibition, actives largely listed as inhibitors; Huh7.5.1 HCVcc-Cre infection, luciferase reporter, 44 h; 340,000 compounds, 3.4% hits; note: potency is the fitted concentration of half-maximal effect; % is set by controls: 0 for no effect and ±100 for the full control effect
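Reporter virus HCVcc-Cre (~0.5 moi) infects cells exposed to compound; seeding density 1,000 cells/well with 4 h settling beforehand. Luminescence, 15 sec read, taken 44 h post-infection following a 15 min RT substrate incubation.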
Cycloheximide cs: counter-screen hit for Shiga toxin inhibitors, cycloheximide | cell reporter, cycloheximide protein synthesis inhibition counterscreen | max response, % | 300,000 compounds, 12% hits | AID 2314; in the data active = max response mostly above about 13%, no sharp cut-off; inactive = mostly below about 14%; note: read at 38.3 µM for the half of the compounds with a filed dose; 0% is about no effect
HCMV inh: human cytomegalovirus inhibition; 410,000 compounds, 4.5% hits; activity change, negative = inhibition, % at 57.5 µM; HFF cells, HCMV-luciferase reporter, 72 h; hits give low values; in the data active = activity change below about -60%; inconclusive = no clear call, values can overlap the other calls; inactive = above about -39%; note: % is set by controls: 0 for no effect and ±100 for the full control effect
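After 16 h attachment at 37C, HFF cells received test compound and HCMV-luciferase (1 PFU/cell); reporter luminescence read 72 h later, data normalized against buffer-only and known inhibitor Salinomycin.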
Shiga inhibitor: Shiga toxin inhibition. Vero cells, Shiga toxin protein synthesis inhibition reporter. inhibition, % at 38.7 µM. 290,000 compounds, 9.2% hits. AID 2315; in the data active = inhibition mostly above about 28%, no sharp cut-off; inactive = mostly below about 43%; note: 0% is about no effect
Pf growth 96h: P. falciparum growth inhibition at 96 hours; P. falciparum luciferase reporter growth, 96 h; 320,000 compounds, 6.9% hits; Potency, µM (top dose mostly 28.7 µM), for the others: top-dose activity change, negative = inhibition, most hits filed as inhibitors; note: potency is the fitted concentration of half-maximal effect; % is set by controls: 0 for no effect and ±100 for the full control effect
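Two-generation exposure (96 h) targets delayed-death phenotype. Reporter parasites carrying integrated firefly luciferase, in red cells at 2% hematocrit and 0.05% parasitemia final, kept at 37 C, 5% CO2; luminescence loss indicates inhibition.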
* = called active by the depositor; u = inconclusive; x = not tested or not shown; [ ] = remark or other dose. Unless noted, calls come from the whole dose curve; as a rule, active = well fitted inhibition curve with a large enough effect; inconclusive = small, poorly fitted or top-dose-only effect, or another doubt; inactive = no such curve, though single readings can be large or run the other way.

SMILES | Pf growth 48h | HCV inh | Cycloheximide cs | HCMV inh | Shiga inhibitor | Pf growth 96h
CCN(CC)S(=O)(=O)c1cccc(-c2nnc(SCCCC(=O)c3ccccc3)o2)c1 | u | 16µM* | 11 | -24 | 17 | u
Cc1ccn(CC(=O)N2CCCC(N3CCN(c4cccc(Cl)c4)CC3)C2)n1 (stereo not drawn) | u | 4% | 9 | 15 | 20 | u
Cc1ccc2oc3c(c(=O)c2c1)C(c1cccc(Cl)c1)N(CCCN1CCOCC1)C3=O (stereo not drawn) | 2.6µM* | 5% | -3 | 1 | -4 | u
CC(C)[C@H](NC(=O)c1cccc(CN(Cc2ccccc2)C(=O)/C=C/c2ccccc2)c1)C(=O)O | x | 24% | x | u | x | x
O=[N+]([O-])c1cc2c(c(CSc3nnc(Nc4ccccc4)s3)c1)OCOC2 | -30% | u | -2 | u | -12 | x
Cc1cnc(C(=O)NC(Cc2ccccc2)c2ccccc2)cn1 (stereo not drawn) | u | 1% | 2 | 18 | -3 | 21%
CC1=Nc2cc(C(=O)NCCN3CCOCC3)ccc2Sc2c(C)ccc(C)c21 | u | -4% | -6 | -14 | -13 | 12µM*
CC(=O)c1ccc(Nc2cc(C)nc3c(C)cccc23)cc1 | u | -23% | 0 | -6 | 0 | 49%
CN1CCC(N2CCN(C3CN(Cc4ccccc4)S(=O)(=O)C3)CC2)CC1 (stereo not drawn) | x | x | x | -22 | x | x
COCCn1nnnc1SCC(=O)c1ccccc1 | 31% | -6% | 14* | 38 | 34 | u
O=C(c1ccco1)N(Cc1cccc(Cl)c1)C1CCS(=O)(=O)C1 (stereo not drawn) | 5% | 12% | -1 | 46 | -10 | 21%
CCC(=O)c1ccc(OCCSc2ncccn2)cc1 | 156% | 0% | 53* | 99 | 88* | u
CCCCC(=O)Nc1cccc(NC(=O)c2cccc([N+](=O)[O-])c2)c1 | -34%[1.15 µM] | u | -7 | -5 | -3 | 26%[5.75 µM]
C/C(=C(/CCOC(=O)C(C)C)SS/C(CCOC(=O)C(C)C)=C(\C)N(C=O)Cc1cnc(C)nc1N)N(C=O)Cc1cnc(C)nc1N | -1% | x | x | x | x | u
COc1cccc(C2c3[nH]c4ccccc4c3CCN2C(=O)Cn2cncn2)c1OC (stereo not drawn) | -56% | 10% | 6 | 1 | -30 | -6%
Cc1ccc(C(=O)NCC(=O)N2CCN(c3ccccc3)CC2)cc1 | 12% | 12% | -2 | 39 | -14 | 1%
O=C(Nc1cccc(S(=O)(=O)NC2=NCCC2)c1)c1cc(-c2ccccn2)nc2ccccc12 | 13% | u | 6 | 0 | -4 | 3%
Cn1c(N)c(C(=O)COC(=O)CSc2ccccc2)c(=O)n(C)c1=O | 16% | 2% | 16* | 36 | 27 | 110%
c1ccc(CCc2nc(-c3ccc(-n4cccc4)cc3)no2)cc1 | x | -21% | -14 | -12 | -15 | -89%
Cc1ccsc1CNc1ncnc2ccc(-c3c(C)noc3C)cc12 | x | x | 28 | u | 57* | x
O=C(Nc1ccc2c(c1)N(S(=O)(=O)c1cccs1)CCC2)c1c(F)cccc1Cl | u | 14µM* | x | -27 | x | u
Cc1csc2nc(COC(=O)c3ccc(NC(=O)C(C)C)cc3)cc(=O)n12 | x | x | x | -34 | x | x
Cc1ccc(NC(=O)CSc2nn(-c3ccccc3)c(=S)s2)cc1S(=O)(=O)N(C)C | u | u | 10 | -78* | 15 | 3.3µM*
S=C(Nc1cccnc1)Nc1cccc2cnccc12 | 6% | -8% | 1 | -36 | -14 | 1%
c1ccc(-c2ccc(OCCN3CCCC3)cc2)cc1 | x | x | 32* | x | 52* | x
SMILES | Pf growth 48h | HCV inh | Cycloheximide cs | HCMV inh | Shiga inhibitor | Pf growth 96h
CCOC(=O)c1ccc(NC(=O)COc2ccc(S(=O)(=O)NC(C)CC)cc2)cc1 (stereo not drawn) | u | u | 5 | -34 | -10 | 10µM*
C=CCc1c(C)nc2cc(-c3ccc(C)cc3)[nH]n2c1=O | 67% | -21% | 54* | 2 | 72* | 0%
CCOc1ccc(Nc2ccc([N+](=O)[O-])c3nonc23)cc1 | 60% | -4% | 33* | 21 | 56* | u
CCOc1ccc2nc3ccc4[nH]onc4c3c2c1 | x | 2.5µM* | x | u | x | x
O=C(N/N=C/c1ccccc1O)c1ccncc1 | 9.3µM* | u | x | 12 | x | 12µM*
O=C(/C=C/c1ccccc1[N+](=O)[O-])NCCCN1CCCC1=O | 7% | 16% | 17 | 20 | -19 | -13%

High-throughput results deposited in PubChem BioAssay by National Center for Advancing Translational Sciences (NCATS).
